This is part of a sample that, as a whole, favours compounds with a hit. Of some 79,000 tested, about 15% had one in any assay. Active and inactive are the calls of the source. Rule as the data show it: active = growth inhibition above about 70%; inactive = the rest.
Test: NCI Yeast Anticancer Drug Screen. Data for the mec2-1 strain (AID 157)
Details: S. cerevisiae mec2-1 strain, at 50.0 µM, hits give high values
How it was run: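 Mutant yeast (mec2-1) grown with compound; growth inhibition relative to vehicle control reported.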
In the case of `COc1ccc(CN2CCCN(Cc3ccc(OC)cc3OC)C2c2ccc(N(CCCl)CCCl)cc2)c(OC)c1`, the growth inhibition is reported as 22.8% (inactive). For `[Cl][Pt+2][Cl].[NH-]c1ccc([N+](=O)[O-])cc1[NH-]`, the growth inhibition was 75.7% (active). In the case of `O=C(Oc1ccc(S(=O)(=O)F)cc1F)c1ccccc1Cl`, the growth inhibition is reported as 99.5% (active). In the case of `Oc1c(I)cc(I)cc1I`, the growth inhibition is reported as 43% (inactive). With `CCCCCCCCCCCCCCCC[N+](C)(C)CCOS(C)(=O)=O` the growth inhibition was 90.4% (active). In the case of `CN(C)CC1(N)C(=O)NC(=O)NC1=O`, the growth inhibition is reported as 78% (active). For `CC1=C(O)C(=O)C=C2C1=CC=C1[C@@]2(C)CC[C@@]2(C)[C@@H]3C[C@](C)(C(=O)O)CC[C@]3(C)CC[C@]12C`, the growth inhibition was 93.5% (active). In the case of `CCC[CH2][Sn]([CH2]CCC)([N]=C=S)[N]=C=S`, the growth inhibition is reported as 98% (active). With `O=C(C[n+]1ccccc1)C1CCc2ccccc2C1` (stereo not given) the growth inhibition was 5.7% (inactive). In the case of `[Cl][Pt][Cl].c1ccc([AsH](CC[AsH](c2ccccc2)c2ccccc2)c2ccccc2)cc1`, the growth inhibition is reported as 99.4% (active). For `COc1cc(/C=C\[N+](=O)[O-])ccc1O`, the growth inhibition was 99.6% (active). For `Cc1sc(Cc2ccccc2)nc1-c1ccc(N=Cc2ccc(N(CCCl)CCCl)cc2)cc1`, the growth inhibition was 93.8% (active). For `CC1(C)C2CCC([CH2][Hg][Cl])C1C2` (stereo not given), the growth inhibition was 99.2% (active). With `CC12C(=O)C=CCC1=CCC1C2CCC2(O)C(=O)OC3(C)C4CC5(C)C(COC16OC23C5C6=O)C(=O)O4` (stereo not given) the growth inhibition was 55.7% (inactive). With `O=C(CBr)OCC(Br)CBr` (stereo not given) the growth inhibition was 99% (active). In the case of `S=c1[nH]c2ccccc2s1.[Pb]`, the growth inhibition is reported as 94.8% (active). With `O=[N+]([O-])c1ccc(C(Br)Br)cc1` the growth inhibition was 99.6% (active). With `CC(C)(C)[Si](OC(=O)N(CCCl)CCCl)(c1ccccc1)c1ccccc1` the growth inhibition was 20.8% (inactive). In the case of `CCCCCCCC[N+]12CN3CN(CN(C3)C1)C2`, the growth inhibition is reported as 4.1% (inactive). With `CC(C=O)[Se]c1ccccc1` (stereo not given) the growth inhibition was 77.7% (active). With `CCOP(=O)(N=Nc1cccnc1)OCC` the growth inhibition was 6.35% (inactive). With `COc1cc(/C=C/c2ccc(OC)c(O)c2)cc(OC)c1` the growth inhibition was 99.2% (active). In the case of `ClC1CCCCC1[Se](Cl)(Cl)C1CCCCC1Cl` (stereo not given), the growth inhibition is reported as 98.7% (active). With `C/C(=N/NC(N)=S)c1ccc(Cl)cc1` the growth inhibition was 97.1% (active). For `O=C(Nc1ccccc1)c1cc([N+](=O)[O-])ccc1O.[Ni]`, the growth inhibition was 57.6% (inactive). With `CC1(C)N=C(N)N=C(N)N1c1ccc(OCCCCNC(=O)Nc2ccc(S(=O)(=O)F)cc2)c(Cl)c1` the growth inhibition was 99.3% (active). In the case of `Nc1nc(N)c(-c2ccc(Cl)c(Cl)c2)c(COc2ccc(CNC(=O)Nc3cccc(S(=O)(=O)F)c3)cc2Cl)n1`, the growth inhibition is reported as 58.9% (inactive). For `CC(=O)[O-].CC(=O)[O-].O=C(N/N=C/c1cc(Cl)cc(Cl)c1[OH2+])c1ccncc1.[Co+2]`, the growth inhibition was 61.9% (inactive). With `CC(Br)C(=O)C(CCN(C)C)(c1ccccc1)c1ccc(Br)s1` (stereo not given) the growth inhibition was 0.55% (inactive). With `[N-]=[N+]=NC1(N=[N+]=[N-])C(=O)NN=C(c2ccccc2)C1=O` (stereo not given) the growth inhibition was 91.2% (active). For `NC(=O)c1cc([N+](=O)[O-])c(Cl)c([N+](=O)[O-])c1Cl`, the growth inhibition was 86.7% (active). In the case of `Nc1nc(N)c(-c2ccc(Cl)c(Cl)c2)c(CCc2ccc(CNC(=O)c3cccc(S(=O)(=O)F)c3)cc2)n1`, the growth inhibition is reported as 59.2% (inactive). For `CCOC(=O)C(Cl)Cl`, the growth inhibition was -2.7% (inactive). In the case of `C1=C[N-]c2c3c(ccc2=C1)=CC=C[N-]3.C1=C[N-]c2c3c(ccc2=C1)=CC=C[N-]3.F[P-](F)(F)(F)(F)F.[Cu+2]`, the growth inhibition is reported as 99.5% (active). In the case of `CCCCCCCCCCC(=O)O.[Pb]`, the growth inhibition is reported as 5.05% (inactive). With `CN(Cc1ccccc1)CC(O)c1cccc(I)c1` (stereo not given) the growth inhibition was 11.3% (inactive). With `CCOc1c(Br)cc(N=Cc2ccc(N(CCCl)CCCl)c(OC)c2)cc1Br` the growth inhibition was 45.8% (inactive). With `COC(=O)C1ON(c2ccccc2)C2c3ccccc3-c3ccccc3C12` (stereo not given) the growth inhibition was 18.9% (inactive). For `COc1ccccc1C(Cc1ccc(N2C(N)=NC(N)=NC2(C)C)cc1)C(=O)Nc1ccc(S(=O)(=O)F)cc1` (stereo not given), the growth inhibition was 95% (active). In the case of `O=[N+]([O-])c1cc([N+](=O)[O-])c(Cl)s1`, the growth inhibition is reported as 99.7% (active).

Test: NCI Yeast Anticancer Drug Screen. Data for the sgs1 mgt1 strain (AID 161);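 also: 0% = growth of cultures given vehicle only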
Details: S. cerevisiae sgs1 mgt1 strain, at 5.0 µM (retest, dose inferred, filed as 0.5), hits give high values
How it was run: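 Percent growth inhibition was derived by comparing compound-exposed mutant yeast with vehicle-exposed cultures. The strain carries alterations in DNA damage repair.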
In the case of `COc1ccc(CN2CCCN(Cc3ccc(OC)cc3OC)C2c2ccc(N(CCCl)CCCl)cc2)c(OC)c1`, the growth inhibition is reported as -5% (inactive). For `[Cl][Pt+2][Cl].[NH-]c1ccc([N+](=O)[O-])cc1[NH-]`, the growth inhibition was 100% (active). In the case of `O=C(Oc1ccc(S(=O)(=O)F)cc1F)c1ccccc1Cl`, the growth inhibition is reported as -2% (inactive). In the case of `Oc1c(I)cc(I)cc1I`, the growth inhibition is reported as -9% (inactive). In the case of `CCCCCCCCCCCCCCCC[N+](C)(C)CCOS(C)(=O)=O`, the growth inhibition is reported as 99% (active). With `CN(C)CC1(N)C(=O)NC(=O)NC1=O` the growth inhibition was 4% (inactive). For `CC1=C(O)C(=O)C=C2C1=CC=C1[C@@]2(C)CC[C@@]2(C)[C@@H]3C[C@](C)(C(=O)O)CC[C@]3(C)CC[C@]12C`, the growth inhibition was 83% (active). For `CCC[CH2][Sn]([CH2]CCC)([N]=C=S)[N]=C=S`, the growth inhibition was 92% (active). With `O=C(C[n+]1ccccc1)C1CCc2ccccc2C1` (stereo not given) the growth inhibition was -1% (inactive). In the case of `[Cl][Pt][Cl].c1ccc([AsH](CC[AsH](c2ccccc2)c2ccccc2)c2ccccc2)cc1`, the growth inhibition is reported as 99% (active). For `COc1cc(/C=C\[N+](=O)[O-])ccc1O`, the growth inhibition was 34% (inactive). For `Cc1sc(Cc2ccccc2)nc1-c1ccc(N=Cc2ccc(N(CCCl)CCCl)cc2)cc1`, the growth inhibition was -108% (inactive). For `CC1(C)C2CCC([CH2][Hg][Cl])C1C2` (stereo not given), the growth inhibition was 100% (active). In the case of `CC12C(=O)C=CCC1=CCC1C2CCC2(O)C(=O)OC3(C)C4CC5(C)C(COC16OC23C5C6=O)C(=O)O4` (stereo not given), the growth inhibition is reported as 19% (inactive). For `O=C(CBr)OCC(Br)CBr` (stereo not given), the growth inhibition was 99% (active). In the case of `S=c1[nH]c2ccccc2s1.[Pb]`, the growth inhibition is reported as 0% (inactive). In the case of `O=[N+]([O-])c1ccc(C(Br)Br)cc1`, the growth inhibition is reported as 79% (active). With `CC(C)(C)[Si](OC(=O)N(CCCl)CCCl)(c1ccccc1)c1ccccc1` the growth inhibition was 13% (inactive). For `CCCCCCCC[N+]12CN3CN(CN(C3)C1)C2`, the growth inhibition was -6% (inactive). With `CC(C=O)[Se]c1ccccc1` (stereo not given) the growth inhibition was -3% (inactive). For `CCOP(=O)(N=Nc1cccnc1)OCC`, the growth inhibition was -1% (inactive). For `COc1cc(/C=C/c2ccc(OC)c(O)c2)cc(OC)c1`, the growth inhibition was 5% (inactive). In the case of `ClC1CCCCC1[Se](Cl)(Cl)C1CCCCC1Cl` (stereo not given), the growth inhibition is reported as 12% (inactive). In the case of `C/C(=N/NC(N)=S)c1ccc(Cl)cc1`, the growth inhibition is reported as 5% (inactive). For `O=C(Nc1ccccc1)c1cc([N+](=O)[O-])ccc1O.[Ni]`, the growth inhibition was 34% (inactive). With `CC1(C)N=C(N)N=C(N)N1c1ccc(OCCCCNC(=O)Nc2ccc(S(=O)(=O)F)cc2)c(Cl)c1` the growth inhibition was -1% (inactive). For `Nc1nc(N)c(-c2ccc(Cl)c(Cl)c2)c(COc2ccc(CNC(=O)Nc3cccc(S(=O)(=O)F)c3)cc2Cl)n1`, the growth inhibition was -4% (inactive). For `CC(=O)[O-].CC(=O)[O-].O=C(N/N=C/c1cc(Cl)cc(Cl)c1[OH2+])c1ccncc1.[Co+2]`, the growth inhibition was 7% (inactive). For `CC(Br)C(=O)C(CCN(C)C)(c1ccccc1)c1ccc(Br)s1` (stereo not given), the growth inhibition was -25% (inactive). With `[N-]=[N+]=NC1(N=[N+]=[N-])C(=O)NN=C(c2ccccc2)C1=O` (stereo not given) the growth inhibition was 4% (inactive). In the case of `NC(=O)c1cc([N+](=O)[O-])c(Cl)c([N+](=O)[O-])c1Cl`, the growth inhibition is reported as 83% (active). For `Nc1nc(N)c(-c2ccc(Cl)c(Cl)c2)c(CCc2ccc(CNC(=O)c3cccc(S(=O)(=O)F)c3)cc2)n1`, the growth inhibition was 7% (inactive). In the case of `CCOC(=O)C(Cl)Cl`, the growth inhibition is reported as 0% (inactive). In the case of `C1=C[N-]c2c3c(ccc2=C1)=CC=C[N-]3.C1=C[N-]c2c3c(ccc2=C1)=CC=C[N-]3.F[P-](F)(F)(F)(F)F.[Cu+2]`, the growth inhibition is reported as 47% (inactive). In the case of `CCCCCCCCCCC(=O)O.[Pb]`, the growth inhibition is reported as -7% (inactive). In the case of `CN(Cc1ccccc1)CC(O)c1cccc(I)c1` (stereo not given), the growth inhibition is reported as -2% (inactive). With `CCOc1c(Br)cc(N=Cc2ccc(N(CCCl)CCCl)c(OC)c2)cc1Br` the growth inhibition was -86% (inactive). In the case of `COC(=O)C1ON(c2ccccc2)C2c3ccccc3-c3ccccc3C12` (stereo not given), the growth inhibition is reported as 45% (inactive). For `COc1ccccc1C(Cc1ccc(N2C(N)=NC(N)=NC2(C)C)cc1)C(=O)Nc1ccc(S(=O)(=O)F)cc1` (stereo not given), the growth inhibition was 1% (inactive). With `O=[N+]([O-])c1cc([N+](=O)[O-])c(Cl)s1` the growth inhibition was 99% (active).
